A number with no mark means an inactive call. Active and inactive are the calls of the source. No rule for the calls is given here.
Assay: Biochemical counterscreen for C difficile toxins, absence of UDPG, inhibitor dose response (AID 720650)
Settings: series mostly up to 19.5 µM

SMILES | AC50
COc1cc(/C=N/NC(=O)c2nnn(-c3nonc3N)c2C(C)C)ccc1O | inactive
O=C(NC(=S)NNS(=O)(=O)c1ccccc1)c1cccnc1 | inactive
Oc1ccc(Cc2ccc(Cl)cc2)c(O)c1 | > 39 µM
O=C1Nc2ccc(Br)cc2C1Cc1ccccc1F (centres undefined) | 7.69 µM (active)
CCOC(=O)c1ccc(NC(=O)Oc2cc(C)c(Cl)cc2C(C)C)cc1 | inactive
CCCNC(=O)C[C@H]1CC[C@@H]2[C@@H](COc3ccc(NC(=O)c4ccc(Cl)cc4)cc3C(=O)N2C)O1 | > 39 µM
CN1C(=O)c2cc(NC(=O)c3cccc(F)c3)ccc2OC[C@@H]2O[C@@H](CC(=O)NCC3CCCCC3)CC[C@@H]21 | inactive
CCc1ccc2oc(-c3cc(N)ccc3Cl)nc2c1 | inactive
CCc1ccc(NC(=O)C2=CC(c3ccc(OC)cc3)=NS(=O)(=O)N2C)cc1 | inactive
Cc1ccc(/C=C(\C#N)C(=O)Nc2ccccn2)o1 | inactive
COc1ccc(NC(=O)C2CC(=O)N(c3ccccc3F)C2)cc1S(=O)(=O)N1CCCCC1 (centres undefined) | inactive
Cc1ccc(/C=C/c2onc(C)c2S(=O)(=O)N2CCC(C(=O)NC(C)(C)C)CC2)cc1 | inactive
CN(C)c1ccc(NC(=O)/C=C/c2c(Cl)cccc2Cl)cc1 | inactive
COc1ccc(/C=N/n2c(-c3cc(C)[nH]n3)n[nH]c2=S)cc1OC | > 39 µM
NS(=O)(=O)c1cccc(NC(=O)c2ccc(NS(=O)(=O)c3cccc([N+](=O)[O-])c3)cc2)c1 | inactive
COc1ccc(CCNC(=O)CCCn2nc(C)n3ccnc3c2=O)cc1OC | inactive
O=P1(Oc2ccccc2)OCCCS1 (centres undefined) | inactive
Cc1ccc(NNC(=O)c2ccno2)cc1Cl | 0.401 µM (active)
CC(C)(C)N1[C@@H](CC(=O)O)c2cc(C(F)(F)F)ccc2S1(=O)=O | inactive
COc1ccc(-c2ccc(OC(=O)NC3CCS(=O)(=O)C3)cc2)cc1 (centres undefined) | 12.6 µM (active)

SMILES | AC50
Cc1cc(C)nc(/N=C(\N)Nc2ccccc2-c2ccccc2)n1 | > 39 µM
CCC(=Nc1ccccc1)C1=C(O)CCCC1=O | inactive
CCOC(=O)N1CCN=C1SCc1ccc(Cl)c(Cl)c1 | inactive
CC(=O)Nc1cc(-c2ccc(F)cc2)[nH]n1 | 2.6 µM (active)
Cc1cccc(/C=C/c2onc(C)c2S(=O)(=O)N2CCC(C(=O)N3CCCCC3)CC2)c1 | inactive
CCOc1ccccc1/C=C/c1onc(C)c1S(=O)(=O)N1CCC(C(=O)N2CCCCCC2)CC1 | inactive
CN1C(=O)CSc2ccc(NC(=O)N3CCc4ccccc43)cc21 | 20.2 µM (active)
Cc1ccc2c(c1)/C(=C/c1ccccc1C)C(=O)N2 | inactive
Cc1cc(C)c(NS(=O)(=O)c2cccc3cccnc23)c(C)c1 | inactive
CC(=O)Nc1cccc(NC(=O)c2ccc(Br)cc2)c1 | inactive
CC(C)Sc1nnc(NC(=O)c2ccco2)s1 | inactive
C=CCN=c1scc(C)n1/N=C/c1ccc(O)c(O)c1 | > 39 µM
COc1ccc(NC(=O)Nc2nc(C)cc(C)n2)c(OC)c1 | inactive
COc1ccc(Cl)cc1NC(=O)CN(C)C(=O)c1cc2c(s1)CCCC2 | inactive
COc1ccc(CC(=O)NNC(=S)NC(=O)c2cccnc2)cc1 | inactive
CCCCn1c(CN2CCN(C(=O)c3ccco3)CC2)nc2c1c(=O)n(C)c(=O)n2C | inactive
O=C(O)c1cccnc1SCc1ccccc1Cl | inactive
CC(C)NC(=O)N1CC[C@@H]2[C@@H](CO)N(C)c3ccc(-c4ccc(F)cc4)cc3[C@@H]21 | 4.11 µM (active)
COc1ccc(CNC(=O)C2=CC(c3ccc(OC)c(OC)c3)=NS(=O)(=O)N2C)cc1 | > 39 µM

From PubChem BioAssay AID720650 (Broad Institute, 2013)
